For 10 compounds, growth inhibition results are on record in PubChem BioAssay (NCI).

Compounds without any hit were thinned out: in the full panel of roughly 79,000, 15% have a hit. A number with no mark means an inactive call. Calls of active or inactive are those of the source. Cut-off read from the data, not from the text of the source: active = growth inhibition above about 70%; inactive = the rest.

Experiment [1] is described as follows: NCI Yeast Anticancer Drug Screen. Data for the rad50 strain (AID 155).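 Note: 0% = growth of vehicle-only cultures of the same strain.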 To be noted: S. cerevisiae rad50 strain growth inhibition, stronger effect = higher value. The procedure, abridged: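 Inhibition values express reduced yeast growth in compound-treated cultures relative to vehicle-treated controls.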
Experiment [2] can be described thus: NCI Yeast Anticancer Drug Screen. Data for the mec2-1 strain (AID 157). To be noted: S. cerevisiae mec2-1 strain, stronger effect = higher value. The method in brief: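 Yeast mec2-1 mutant treated with compound. Readout: growth inhibition vs vehicle controls.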
Experiment [3] can be described thus: NCI Yeast Anticancer Drug Screen. Data for the sgs1 mgt1 strain (AID 161).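 Note: 0% = growth of cultures given vehicle only.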 The conditions noted are these: S. cerevisiae sgs1 mgt1 strain, stronger effect = higher value. The procedure, abridged:
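Inhibition of yeast growth, normalised to vehicle-treated controls, is reported for a strain bearing genetic alterations in DNA damage repair.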

Experiment [4] is described as follows: NCI Yeast Anticancer Drug Screen. Data for the cln2 rad14 strain (AID 165).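 Note: 0% = growth equal to vehicle treated cultures.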 To be noted: S. cerevisiae cln2 rad14 strain, stronger effect = higher value. The procedure, abridged: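 cln2 rad14 yeast strain; compound exposure; growth inhibition read vs vehicle controls.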
Experiment [5] is described as follows: NCI Yeast Anticancer Drug Screen. Data for the bub3 strain (AID 167). The conditions noted are these: S. cerevisiae bub3 mutant strain, stronger effect = higher value. The procedure, abridged: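 Steps: expose the mutant yeast strain to compound; grow alongside vehicle-treated cultures; measure growth; express inhibition against the vehicle cultures.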
A short description of experiment [6]: NCI Yeast Anticancer Drug Screen. Data for the mlh1 rad18 strain (AID 175). The conditions noted are these: S. cerevisiae mlh1 rad18 strain growth inhibition, stronger effect = higher value. The method in brief: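 Yeast w/ defined DNA-repair lesions; compound exposure; growth vs vehicle controls → % inhibition.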
Setting [7] is: at 5.0 µM (retest, dose inferred, filed as 0.5).
Setting [8] is: at 50.0 µM (retest, dose inferred, filed as 5.0).

As for `CCCCC1C(=O)N2c3ccccc3-c3ccccc3N2C1=O`, the growth inhibition in experiment [1] (setting [7]) is -5%; in experiment [1] (setting [8]), 30%; in experiment [1] (at 50.0 µM), 65.5%; in experiment [2] (setting [7]), 4%; in experiment [2] (setting [8]), 33%; in experiment [2] (at 50.0 µM) it was 6.8%. Also, the growth inhibition in experiment [3] (setting [7]) is -3%; in experiment [3] (setting [8]), 23%; in experiment [3] (at 50.0 µM) it was 43.2%; in experiment [4] (setting [7]) it was -4%; in experiment [4] (setting [8]), 8%; in experiment [4] (at 50.0 µM), 14.8%. Further, the growth inhibition in experiment [5] (setting [7]) is 6%; in experiment [5] (setting [8]), 10%; in experiment [5] (at 50.0 µM), 17.4%; in experiment [6] (setting [7]) it was 0%; in experiment [6] (setting [8]), 34%; in experiment [6] (at 50.0 µM), 35%.

In the case of `COc1ccc(C(=O)OC(=O)c2ccc(OC)cc2)cc1`, the growth inhibition in experiment [1] (setting [7]) is 5%; in experiment [1] (setting [8]) it was 9%; in experiment [1] (at 50.0 µM), 71.4% (active); in experiment [2] (setting [7]) it was -6%; in experiment [2] (setting [8]), 7%; in experiment [2] (at 50.0 µM) it was 18.1%. The growth inhibition in experiment [3] (setting [7]) was 2%; in experiment [3] (setting [8]), -70%; in experiment [3] (at 50.0 µM), 22.1%; in experiment [4] (setting [7]), 4%; in experiment [4] (setting [8]), -4%; in experiment [4] (at 50.0 µM) it was 6.05%. Moreover, the growth inhibition in experiment [5] (setting [7]) is -1%; in experiment [5] (setting [8]), 8%; in experiment [5] (at 50.0 µM), 28.1%; in experiment [6] (setting [7]), -10%; in experiment [6] (setting [8]) it was 16%; in experiment [6] (at 50.0 µM), 74.4% (active).

In the case of `Clc1ccc(-c2csc(NCC3CCCO3)n2)cc1` (stereo not given), the growth inhibition is 46% in experiment [1] (setting [7]); 60% in experiment [1] (setting [8]); 66.4% in experiment [1] (at 50.0 µM); 27% in experiment [2] (setting [7]); 57% in experiment [2] (setting [8]); 39% in experiment [2] (at 50.0 µM). In addition, the growth inhibition in experiment [3] (setting [7]) is 34%; in experiment [3] (setting [8]), 83% (active); in experiment [3] (at 50.0 µM), 77.2% (active); in experiment [4] (setting [7]), 27%; in experiment [4] (setting [8]), 53%; in experiment [4] (at 50.0 µM), 63.2%. Besides, the growth inhibition was 39% in experiment [5] (setting [7]); 82% (active) in experiment [5] (setting [8]); 73.9% (active) in experiment [5] (at 50.0 µM); 44% in experiment [6] (setting [7]); 70% (active) in experiment [6] (setting [8]); 62.4% in experiment [6] (at 50.0 µM).

Consider `CCCC(C)(O)C(C)CC` (stereo not given), for which the growth inhibition in experiment [1] (setting [7]) is 2%; in experiment [1] (setting [8]) it was 5%; in experiment [1] (at 50.0 µM), 19.1%; in experiment [2] (setting [7]), 0%; in experiment [2] (setting [8]), -1%; in experiment [2] (at 50.0 µM) it was 9.3%. Also, the growth inhibition in experiment [3] (setting [7]) was -1%; in experiment [3] (setting [8]) it was 0%; in experiment [3] (at 50.0 µM), -0.85%; in experiment [4] (setting [7]), -3%; in experiment [4] (setting [8]) it was -8%; in experiment [4] (at 50.0 µM) it was -6.9%. Also, the growth inhibition in experiment [5] (setting [7]) is -3%; in experiment [5] (setting [8]), 8%; in experiment [5] (at 50.0 µM), 2.45%; in experiment [6] (setting [7]) it was -2%; in experiment [6] (setting [8]), 0%; in experiment [6] (at 50.0 µM) it was 7.7%.

On to `O=C1c2ccccc2C(=O)c2c(OCCOCCO)cccc21`, for which the growth inhibition in experiment [1] (setting [7]) is 6%; in experiment [1] (setting [8]), 70% (active); in experiment [1] (at 50.0 µM), 86.2% (active); in experiment [2] (setting [7]), 3%; in experiment [2] (setting [8]), 18%; in experiment [2] (at 50.0 µM), 23.9%. Further, the growth inhibition in experiment [3] (setting [7]) was 2%; in experiment [3] (setting [8]) it was 31%; in experiment [3] (at 50.0 µM) it was 18%; in experiment [4] (setting [7]) it was -3%; in experiment [4] (setting [8]) it was 21%; in experiment [4] (at 50.0 µM), 24.6%. In addition, the growth inhibition was -6% in experiment [5] (setting [7]); 17% in experiment [5] (setting [8]); 37.6% in experiment [5] (at 50.0 µM); 1% in experiment [6] (setting [7]); 65% in experiment [6] (setting [8]); 39.6% in experiment [6] (at 50.0 µM).

As for `COc1ccc(C(=O)C2Cc3c(ccc4ccccc34)OC2=O)cc1` (stereo not given), the growth inhibition in experiment [1] (setting [7]) was 4%; in experiment [1] (setting [8]) it was 1%; in experiment [1] (at 50.0 µM), 2.05%; in experiment [2] (setting [7]), -2%; in experiment [2] (setting [8]) it was -11%; in experiment [2] (at 50.0 µM), -1.25%. In addition, the growth inhibition in experiment [3] (setting [7]) is -3%; in experiment [3] (setting [8]) it was 2%; in experiment [3] (at 50.0 µM), -7.8%; in experiment [4] (setting [7]) it was 7%; in experiment [4] (setting [8]), 1%; in experiment [4] (at 50.0 µM) it was 20.1%. For the same compound, the growth inhibition is -1% in experiment [5] (setting [7]); -2% in experiment [5] (setting [8]); -30.4% in experiment [5] (at 50.0 µM); -5% in experiment [6] (setting [7]); -5% in experiment [6] (setting [8]); -11.3% in experiment [6] (at 50.0 µM).

For the compound `C=[CH][Sn]([CH]=C)([S]c1cccc2cccnc12)[S]c1cccc2cccnc12`, the growth inhibition is 12% in experiment [1] (setting [7]); 99% (active) in experiment [1] (setting [8]); 92% (active) in experiment [1] (at 50.0 µM); 16% in experiment [2] (setting [7]); 100% (active) in experiment [2] (setting [8]); 91.5% (active) in experiment [2] (at 50.0 µM). Moreover, the growth inhibition was 27% in experiment [3] (setting [7]); 99% (active) in experiment [3] (setting [8]); 92.3% (active) in experiment [3] (at 50.0 µM); 16% in experiment [4] (setting [7]); 99% (active) in experiment [4] (setting [8]); 75.5% (active) in experiment [4] (at 50.0 µM). Moreover, the growth inhibition was 19% in experiment [5] (setting [7]); 94% (active) in experiment [5] (setting [8]); 83.7% (active) in experiment [5] (at 50.0 µM); 18% in experiment [6] (setting [7]); 99% (active) in experiment [6] (setting [8]); 91.8% (active) in experiment [6] (at 50.0 µM).

Take `CCc1nc(N)nc(N)c1-c1ccc(NCCCN)c([N+](=O)[O-])c1`: the growth inhibition is -15% in experiment [1] (setting [7]); -17% in experiment [1] (setting [8]); 69.7% in experiment [1] (at 50.0 µM); 17% in experiment [2] (setting [7]); -2% in experiment [2] (setting [8]); 44.8% in experiment [2] (at 50.0 µM). Besides, the growth inhibition in experiment [3] (setting [7]) is -19%; in experiment [3] (setting [8]), -36%; in experiment [3] (at 50.0 µM), 69.2%; in experiment [4] (setting [7]), -15%; in experiment [4] (setting [8]), -5%; in experiment [4] (at 50.0 µM), 69%. Further, the growth inhibition is -44% in experiment [5] (setting [7]); -18% in experiment [5] (setting [8]); 6.45% in experiment [5] (at 50.0 µM); -17% in experiment [6] (setting [7]); -36% in experiment [6] (setting [8]); 82.5% (active) in experiment [6] (at 50.0 µM).

In the case of `NNc1cc(C(F)(F)F)nc2ccccc12`, the growth inhibition is -133% in experiment [1] (setting [7]); -80% in experiment [1] (setting [8]); 35.5% in experiment [1] (at 50.0 µM); -48% in experiment [2] (setting [7]); -46% in experiment [2] (setting [8]); 3.1% in experiment [2] (at 50.0 µM). Also, the growth inhibition is -53% in experiment [3] (setting [7]); -48% in experiment [3] (setting [8]); -21.1% in experiment [3] (at 50.0 µM); -56% in experiment [4] (setting [7]); -88% in experiment [4] (setting [8]); 34.1% in experiment [4] (at 50.0 µM). In addition, the growth inhibition in experiment [5] (setting [7]) was -65%; in experiment [5] (setting [8]) it was -75%; in experiment [5] (at 50.0 µM) it was 1.45%; in experiment [6] (setting [7]), -108%; in experiment [6] (setting [8]), -95%; in experiment [6] (at 50.0 µM) it was 64.8%.

Turning to `CC12CCC(=O)C=C1CCC1C2CCC2(C)C(C(=O)Cn3cnc4c(=S)nc[nH]c43)CCC12` (stereo not given), the growth inhibition in experiment [1] (setting [7]) was 11%; in experiment [1] (setting [8]) it was 25%; in experiment [1] (at 50.0 µM), 32.2%; in experiment [2] (setting [7]), 5%; in experiment [2] (setting [8]), -6%; in experiment [2] (at 50.0 µM) it was 24.6%. Also, the growth inhibition is -2% in experiment [3] (setting [7]); 23% in experiment [3] (setting [8]); 37.5% in experiment [3] (at 50.0 µM); -26% in experiment [4] (setting [7]); 19% in experiment [4] (setting [8]); 14.8% in experiment [4] (at 50.0 µM). In addition, the growth inhibition is 0% in experiment [5] (setting [7]); 16% in experiment [5] (setting [8]); -4.65% in experiment [5] (at 50.0 µM); -2% in experiment [6] (setting [7]); 22% in experiment [6] (setting [8]); -4.7% in experiment [6] (at 50.0 µM).
